Measured values as given in the supplement of paper PMC9694430.
Where a name gives a salt, the structure may show the parent alone.

Assays:
Assay in all cases: thermal shift delta Tm vs DMSO control; higher = stronger stabilization (binding)
Conditions in all cases: 12.5 µM; protein concentration 2 µM
LOC_OS01G57100-cb003 = test system: LOC_OS01G57100-cb003
Outline: (§1)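 Heating from 25°C to 95°C at 0.05°C/s, fluorescence was recorded for 19.5 μl wells of 2 μM E. coli-expressed, purified rice kinase domain in 100 mM potassium phosphate pH 7.5, 150 mM NaCl, 10% glycerol and 5 × SYPRO Orange with compound in DMSO. Boltzmann fits gave melting temperatures for this differential scanning fluorimetry assay. The shift reported is the mean of three replicates against the DMSO-only protein.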

LOC_OS01G60330-cb001 = test system: LOC_OS01G60330-cb001
Outline: as §1

LOC_OS01G60700-cb002 = test system: LOC_OS01G60700-cb002
Outline: as §1

LOC_OS01G63280-cb003 = test system: LOC_OS01G63280-cb003
Outline: as §1

LOC_OS01G67340-cb003 = test system: LOC_OS01G67340-cb003
Outline: as §1

LOC_OS01G70970-cb002 = test system: LOC_OS01G70970-cb002
Outline: as §1

LOC_OS02G07810-cb001 = test system: LOC_OS02G07810-cb001
Outline: as §1

LOC_OS02G08530-cb003 = test system: LOC_OS02G08530-cb003
Outline: as §1

LOC_OS02G14120-cb001 = test system: LOC_OS02G14120-cb001
Outline: as §1

LOC_OS02G17970-cb001 = test system: LOC_OS02G17970-cb001
Outline: as §1

LOC_OS02G45750-cb003 = test system: LOC_OS02G45750-cb003
Outline: as §1

LOC_OS02G54510-cb004 = test system: LOC_OS02G54510-cb004
Outline: as §1

LOC_OS03G04050-cb001 = test system: LOC_OS03G04050-cb001
Outline: as §1

LOC_OS03G12390-cb001 = test system: LOC_OS03G12390-cb001
Outline: as §1

LOC_OS03G27990-cb004 = test system: LOC_OS03G27990-cb004
Outline: as §1

LOC_OS03G50450-cb001 = test system: LOC_OS03G50450-cb001
Outline: as §1

LOC_OS03G50810-cb003 = test system: LOC_OS03G50810-cb003
Outline: as §1

LOC_OS04G35114-cb001 = test system: LOC_OS04G35114-cb001
Outline: as §1

LOC_OS04G38480-cb003 = test system: T1, LOC_OS04G38480-cb003
T1 sequence (whole entry): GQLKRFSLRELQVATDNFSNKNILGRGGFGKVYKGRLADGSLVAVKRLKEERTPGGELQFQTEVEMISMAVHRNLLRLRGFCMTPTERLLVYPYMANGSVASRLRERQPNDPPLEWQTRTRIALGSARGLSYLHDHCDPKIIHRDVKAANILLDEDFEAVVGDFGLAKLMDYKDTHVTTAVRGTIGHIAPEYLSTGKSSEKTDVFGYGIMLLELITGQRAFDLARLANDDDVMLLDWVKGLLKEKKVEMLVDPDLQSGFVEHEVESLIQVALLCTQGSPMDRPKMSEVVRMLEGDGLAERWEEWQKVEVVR
Outline: as §1

LOC_OS04G41100-cb001 = test system: T2, LOC_OS04G41100-cb001
T2 sequence (whole entry): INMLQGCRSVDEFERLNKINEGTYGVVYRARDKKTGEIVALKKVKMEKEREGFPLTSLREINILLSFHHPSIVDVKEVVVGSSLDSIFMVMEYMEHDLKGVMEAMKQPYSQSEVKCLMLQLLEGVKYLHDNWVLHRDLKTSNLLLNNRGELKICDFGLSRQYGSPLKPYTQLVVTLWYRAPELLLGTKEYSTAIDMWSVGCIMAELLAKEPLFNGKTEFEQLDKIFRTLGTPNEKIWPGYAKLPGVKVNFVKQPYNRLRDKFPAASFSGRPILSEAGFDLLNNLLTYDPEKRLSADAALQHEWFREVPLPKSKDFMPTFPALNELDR
Outline: as §1
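Also: purified Escherichia coli-expressed rice kinase domain construct.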

| SMILES | thermal shift delta Tm (LOC_OS01G57100-cb003) [°C] | thermal shift delta Tm (LOC_OS01G60330-cb001) [°C] | thermal shift delta Tm (LOC_OS01G60700-cb002) [°C] | thermal shift delta Tm (LOC_OS01G63280-cb003) [°C] | thermal shift delta Tm (LOC_OS01G67340-cb003) [°C] | thermal shift delta Tm (LOC_OS01G70970-cb002) [°C] | thermal shift delta Tm (LOC_OS02G07810-cb001) [°C] | thermal shift delta Tm (LOC_OS02G08530-cb003) [°C] | thermal shift delta Tm (LOC_OS02G14120-cb001) [°C] | thermal shift delta Tm (LOC_OS02G17970-cb001) [°C] | thermal shift delta Tm (LOC_OS02G45750-cb003) [°C] | thermal shift delta Tm (LOC_OS02G54510-cb004) [°C] | thermal shift delta Tm (LOC_OS03G04050-cb001) [°C] | thermal shift delta Tm (LOC_OS03G12390-cb001) [°C] | thermal shift delta Tm (LOC_OS03G27990-cb004) [°C] | thermal shift delta Tm (LOC_OS03G50450-cb001) [°C] | thermal shift delta Tm (LOC_OS03G50810-cb003) [°C] | thermal shift delta Tm (LOC_OS04G35114-cb001) [°C] | thermal shift delta Tm (LOC_OS04G38480-cb003) [°C] | thermal shift delta Tm (LOC_OS04G41100-cb001) [°C] |
| --- | --- | --- | --- | --- | --- | --- | --- | --- | --- | --- | --- | --- | --- | --- | --- | --- | --- | --- | --- | --- |
| CNC(=O)c1ccc(C)c(-n2c(C)cc(OCc3ccc(F)cc3F)c(Br)c2=O)c1 | 2.4 | 0.78 | 1.45 | 0.3 | -0.29 | 0.12 | 1.25 | 0.96 | 0.27 | 0.83 | 0.5 | 0.06 | 0.28 | 0.6 | 0.15 | 0.27 | 0.59 | 0.14 | 0.62 | 0.73 |
| CN1CCC(CNc2ccc3ncc(-c4cccc(OC(F)(F)F)c4)n3n2)CC1 [SGI-1776 free base] | 0.83 | 0.19 | 0.47 | 0.98 | -0.25 | 1.79 | 0.42 | 2.78 | 7.23 | -0.26 | 3.47 | 0.36 | -0.12 | 0.16 | 0.31 | 0.18 | 3.02 | 4.33 | 1.08 | 0.53 |
| Nc1nccc(Oc2ccc3c(C(=O)Nc4cccc(C(F)(F)F)c4)cccc3c2)n1 | 1.31 | 1.99 | 0.86 | 7.54 | 0.91 | 0.71 | 0.76 | 0.59 | 1.14 | 1.47 | -1.33 | 0.78 | 0.37 | -0.16 | 0.11 | -0.18 | 0.17 | 0.62 | 1.77 | 0.51 |
| CNC(=O)c1ccccc1Nc1nc(Nc2ccc(N3CCOCC3)cc2OC)ncc1Cl | 2.81 | 0.04 | 1.25 | 0.09 | 0.32 | 2.69 | 0.19 | 4.3 | 5.33 | 1.35 | 1.17 | -0.15 | 0.35 | 4.35 | 0.45 | 0.26 | 2.21 | 2.54 | 1.62 | 0.51 |
| COc1cc2ncnc(Oc3ccc(CC(=O)Nc4cnn(C(C)C)c4)cc3)c2cc1OC | 0.71 | 0.05 | 1.1 | 0.13 | -0.21 | 0.47 | 0.52 | 0.53 | 0.06 | 0.84 | 0.54 | 0.74 | 0.53 | 0.37 | 0.19 | 0.01 | 0.5 | 2.1 | 1.49 | 0.32 |
| Nc1ncccc1-c1nc2ccc(-c3ccccc3)nc2n1-c1ccc(C2(N)CCC2)cc1 [Miransertib (ARQ 092) HCl] | -0.19 | 0.58 | -0.42 | -0.11 | 0.08 | 0.38 | -1.04 | 0.49 | 1.05 | -0.46 | 0.57 | -0.18 | 0.2 | -0.09 | 0.04 | 0.49 | -0.05 | 0.38 | 0.6 | 0.18 |
| Nc1[nH]nc2nnc(-c3c(-c4ccccc4)nn4ccccc34)cc12 | 1.13 | 1.24 | 0.92 | 0.4 | 0.72 | 0.68 | -0.25 | 2.11 | 0.36 | 0.87 | 1.41 | 0.54 | 0.66 | 1.36 | 0.56 | 1.03 | 0.41 | 1.11 | 0.15 | 0.75 |
| O=C(NCCCNc1nc(Nc2cccc(NC(=O)N3CCCC3)c2)ncc1I)c1cccs1 | 1.91 | 11.8 | 0.35 | 0.47 | 2.07 | 8.4 | 1.11 | 2.77 | 9.13 | 0.49 | 14.3 | 1.24 | 0.97 | 7.32 | 0.57 | 6.67 | 6.52 | 7.01 | 3.4 | 2.91 |
| Cc1nc(-c2cn3c(n2)-c2ccc(-c4cnn(C(C)(C)C(N)=O)c4)cc2OCC3)n(C(C)C)n1 [Taselisib (GDC 0032)] | 0.43 | 0.33 | 0.46 | 0.16 | 0.07 | 0.23 | 0.07 | 0.84 | 0.27 | 0.09 | 1.34 | 0.17 | 0.54 | -0.31 | 0.3 | 0.34 | -0.05 | 0.68 | 0.83 | 0.38 |
| O=C(/C=C/c1ccc2ccccc2n1)c1ccncc1 | 1.22 | 1.35 | 0.05 | 1.12 | 0.62 | 0.59 | 0.02 | 2.02 | 2.08 | 1.05 | 4.53 | -0.52 | 0.27 | -1.09 | 0.7 | 0.7 | 0.37 | 4.4 | 4.06 | 2.67 |
| CN1CCN(Cc2ccc(-c3cnc4[nH]cc(-c5ccc6[nH]ccc6c5)c4c3)cc2)CC1 | 2.72 | 5.96 | 2.47 | 7.33 | 7.26 | 10.2 | 1.34 | 5.47 | 10.8 | 0.97 | 17.2 | 1.09 | 0.85 | 4.74 | 10.8 | 3.95 | 7.6 | 14.9 | 6.36 | 3.3 |
| CN1CCN(c2ccc(-c3ccncc3-c3cc(F)c(O)c(F)c3)cc2)CC1 | 0.87 | 1.02 | 0.66 | 0.31 | 0.24 | 0.16 | 0.06 | 0.29 | 1.22 | 0.89 | 0.61 | 0.42 | 0.42 | -0.07 | 0.3 | 0.59 | 0.5 | 1.01 | 1.07 | 0.43 |
